From PubChem
D1 PAM – Potentiators of Human D1 Dopamine Receptor: qHTS | potentiation, % at 10 µM | 360,000 compounds, 0.036% hits | HEK293 TREx D1 cells, calcium flux, dopamine EC20 potentiation | D(1A) dopamine receptor (Homo sapiens), P21728; in the data active = potentiation above about 30%; also: 0% is about no effect
Target sequence (P21728 whole entry, looked up): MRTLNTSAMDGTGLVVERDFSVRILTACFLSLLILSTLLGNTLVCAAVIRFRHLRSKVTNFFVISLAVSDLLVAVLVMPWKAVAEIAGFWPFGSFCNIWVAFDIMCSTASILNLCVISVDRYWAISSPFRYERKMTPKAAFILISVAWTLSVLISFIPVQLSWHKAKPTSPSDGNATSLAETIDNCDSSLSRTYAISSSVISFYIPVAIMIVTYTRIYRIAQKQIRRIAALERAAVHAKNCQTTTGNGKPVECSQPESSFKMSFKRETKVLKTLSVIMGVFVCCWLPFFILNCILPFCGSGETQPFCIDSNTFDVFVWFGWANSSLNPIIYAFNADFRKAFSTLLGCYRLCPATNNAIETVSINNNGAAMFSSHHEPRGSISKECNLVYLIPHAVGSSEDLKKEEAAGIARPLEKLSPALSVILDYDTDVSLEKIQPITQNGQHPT
D1 agonist – Allosteric Agonists of the Human D1 Dopamine Receptor: qHTS. D(1A) dopamine receptor (Homo sapiens), P21728. HEK293 T-REx D1 cells, calcium flux, agonist mode. activation, % at 2 µM. 360,000 compounds, 1% hits; in the data active = activation above about 30%; also: 0% is about no effect
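Tetracycline-induced HEK293 TREx D1 cells, force-coupled to calcium signalling, were dye-loaded with a no-wash calcium kit. Compound was pin-added after a 10 s baseline. Fluorescence was read kinetically at 1 cycle/s for 180 s, with calcium rises flagged as agonism.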
D1 antagonist – Antagonist of Human D 1 Dopamine Receptor: qHTS | D(1A) dopamine receptor (Homo sapiens), P21728 | HEK293 TREx D1 cells, calcium flux, dopamine EC80; active compounds read low | activity change, negative = inhibition, % at 10 µM | 360,000 compounds, 3.2% hits | AID 504652, 2011; in the data active = activity change below about -30%; also: % is scaled to controls: 0 for no effect and ±100 for the full control effect
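Compound effects on dopamine-evoked calcium signalling were measured in tetracycline-induced HEK293 Trex D1 cells. Dopamine at EC80 followed a 180 s compound pre-read, and fluorescence was tracked kinetically for 180 s more.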
TRPV1 PAM – HTS Assay for Compounds that Act as Potentiators of the Vanilloid Receptor 1. potentiation, % at 8.33 µM. AID 540277, 2011. Transient receptor potential cation channel subfamily V member 1 (Homo sapiens), Q8NER1. 320,000 compounds, 0.02% hits. TRPV1-expressing cells, Fluo-8 calcium influx, capsaicin EC20 potentiation; in the data active = potentiation above about 80%; also: 0% is about no effect
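Fluo-8 calcium influx in TRPV1-expressing cells, kinetic read (ex 480/em 520 nm). Compound added and read 3 min for agonist activity, followed by capsaicin at EC20 final and 2 min further read for enhancement.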
TRPV1 ag – HTS Assay for Compounds that Act as Agonists of the Vanilloid Receptor 1; TRPV1-expressing cells, Fluo-8 calcium influx, agonist mode; activation, % at 8.33 µM; 320,000 compounds, 0.19% hits; in the data active = activation above about 80%; also: 0% is about no effect
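TRPV1-expressing cells were cultured overnight at 35.5C and loaded with Fluo-8 calcium dye for 40 to 90 min at room temperature. After a 10 s baseline, compound was added and calcium influx was read kinetically for 3 min (ex 480/em 520 nm).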
Starred values were filed as active, the others as inactive; ? = inconclusive; nt = not tested or not shown; ! = a repeat was not active. Most compounds without a hit are left out; they make up all but 4.2% or so of the library.

SMILES	D1 PAM	D1 agonist	D1 antagonist	TRPV1 PAM	TRPV1 ag
COC(=O)C1=C(c2ccccc2OCc2ccccc2)C[C@@H]2CC[C@H]1N2C(=O)NCCc1ccc(F)cc1	-6	3	-39*	-12	7
COC(=O)C1=C(c2ccc(C(C)=O)cc2)C[C@@H]2CC[C@H]1N2C	2	1	7	6	-4
COc1ccc(CN2CCCC(C(=O)c3ccc(Cl)cc3)C2)c(OC)c1 (stereo not drawn)	-1	11	-35*	-2	5
CCN(CC)c1ccc(N=Cc2c(O)n(-c3ccc(Cl)cc3)c(=O)[nH]c2=O)cc1	-6	6	-38*	5	-8
O=Cc1c(C(=O)O)n(Cc2ccc(Cl)cc2)c2ccccc12	-2	54*	7	-10	8
CN(C)CCCNCC(=O)Nc1ccc(Cl)cc1C(=O)c1ccccc1	2	2	-1	22	-3
CCC1(CC)C(=O)NC(=Nc2cccc(C(F)(F)F)c2)NC1=O	-9	31*	1	-27	25
C[C@H](O)[C@H]1CC[C@H]2[C@@H]3CCC4=CC(=O)CC[C@]4(C)[C@H]3CC[C@]12C	-4	24	-33*	3	5
N=C1SCC(=O)N1Cc1ccccc1	-4	3	-31*	-3	5
Cc1ccc(-n2c(/C=C/c3cccc4ccccc34)nc3ccccc3c2=O)cc1	-3	4	-6	nt	nt
Cc1cccc(OC(C)C(=O)NCC2(N(C)C)CCCCC2)c1C (stereo not drawn)	0	0	9	nt	nt
Cc1ccccc1N1C(=O)NC(=O)/C(=C/c2ccc(N3CCOCC3)o2)C1=O	-1	14	-1	nt	nt
CCc1ccc(OCC(=O)N2CCN(CCc3ccccn3)CC2)cc1	1	-1	4	nt	nt
Nc1ccc2ccc3cccc[n+]3c2c1	12	131*	-26	-14	8
Nc1ccc2nonc2c1[N+](=O)[O-]	2	92*	-12	2	3
COc1cc(OC)cc(C(=O)Nc2ccc(Cl)cc2C(=O)c2ccccc2Cl)c1	0	1	-6	nt	nt
C#CCN1CCN(c2ccc(F)cc2)CC1	-5	1	9	13	0
CCCCCCOc1ccc(CN2CCN(C)CC2)cc1	-10	31*	-18	28	1
CNC(=S)N1CCn2cccc2C1c1cccnc1 (stereo not drawn)	2	3	-33*	10	1
C#CCN(C)[C@H](C)Cc1ccccc1	0	3	11	11	0
O=c1[nH]c(=S)n(-c2ccccc2)c(O)c1C=NCc1ccccn1	-1	3	-44*	-1	-2
O=C(Nc1ccc2c(c1)OCO2)c1cccn(Cc2cccc([N+](=O)[O-])c2)c1=O	-2	-4	nt	nt	nt
O=C(Nc1ccccc1Cl)OC1CN2CCC1CC2 (stereo not drawn)	-6	14	-38*	-5	3
COc1ccc2[nH]c(C)c(CCNCc3cc(OC)c(OC)c(OC)c3)c2c1	-2	9	-7	-3	8
O=C(Nc1ccccc1F)OC1CN2CCC1CC2 (stereo not drawn)	2	2	7	-5	-2
SMILES	D1 PAM	D1 agonist	D1 antagonist	TRPV1 PAM	TRPV1 ag
O=C(COC(=O)Cc1ccccc1)NNC(=O)c1ccc([N+](=O)[O-])cc1	-3	1	-1	-17	-1
O=C(Nc1ccc2c(c1)OCO2)c1cccn(Cc2ccc(F)cc2)c1=O	0	0	nt	nt	nt
CCOc1ccc(CN(CCc2ccc3c(c2)OCO3)Cc2ccc(OC)c(Br)c2)cc1	-2	9	-21	nt	nt
O=C1NC(=O)N(Cc2ccccc2)C(=O)/C1=C\c1ccco1	-1	3	-32*	-14	?
NCCc1ccc(OCc2ccccc2)c(OCc2ccccc2)c1	-2	34*	11	-3	0
Cc1cccc(N2C(=O)/C(=C/c3ccc(N4CCN(C)CC4)o3)C(=O)NC2=S)c1C	2	68*	6	-1	11
O=C(COc1ccccc1[N+](=O)[O-])N1CCN(CCc2ccncc2)CC1	0	3	-4	nt	nt
Cc1cc(OCc2nn[nH]n2)c2c3c(c(=O)oc2c1)CCCC3	-1	0	2	-5	0
COc1cccc(-n2c(/C=C/c3cccc(C)c3)nc3ccccc3c2=O)c1	0	1	-1	nt	nt
O=S1(=O)N(CCN2CC=C(c3c[nH]c4cc(F)ccc34)CC2)c2cccc3c2N1CCC3	-8	1	-41*	-2	4
CC(C)Sc1nnc([C@@H](N)Cc2c[nH]c3ccccc23)o1	-6	2	-4	2	6
CN1C(=O)C(=Cc2ccc(N3CCOCC3)o2)C(=O)N(C)C1=O	-2	45*	15	30	-4
Cc1ccc(-n2c(/C=C/c3cc(Br)cs3)nc3ccccc3c2=O)cc1	0	-1	2	nt	nt
Cc1cc(C)cc(-n2c(/C=C/c3cccc(F)c3)nc3ccccc3c2=O)c1	0	-3	6	nt	nt
O=C(N/N=C/c1c(O)n(Cc2ccc(F)cc2)c(=S)[nH]c1=O)c1ccncc1	-8	3	-14	nt	nt
c1cncc(CNC2CCCC2)c1	-3	3	8	22	-5
O=C(COc1ccccc1)c1cn(Cc2ccccc2)c2ccccc12	-9	30*	-21	0	30
COC(=O)C1=C(c2ccc(C(C)=O)cc2)C[C@@H]2CC[C@H]1N2C(=O)NC(C)C	-7	-1	-91*	-35	0
O=C(Nc1cccc(Cl)c1)OC1CN2CCC1CC2 (stereo not drawn)	-5	22	-38*	-2	3
Cc1ccc2scc(N3CCN(C)CC3)c(=O)c2c1	2	4	19	9	1
C(CCc1nn[nH]n1)CCc1nn[nH]n1	-2	5	-37*	-3	-4
c1cncc(CNC2=NCCCCC2)c1	-1	3	-47*	-10	13
Cc1cccc(-n2c(/C=C/c3cn(C)c4ccccc34)nc3ccccc3c2=O)c1	-1	1	-1	nt	nt
Cc1cccc(N2CCc3c2nc2ccccc2c3N)c1	-9	6	-32*!	17	14
Cc1cc(OCc2ccc([N+](=O)[O-])cc2)c2c3c(c(=O)oc2c1)CCCC3	5	2	-30*	3	5
C=CCn1c(O)c(C=Nc2ccc(N(CC)CC)cc2)c(=O)[nH]c1=O	-4	31*	-5	2	21
